Data published in PubChem BioAssay (Tox21).
Several values for one entry are separate records, joined by “and”; a condition that tells them apart may be missing. Equal values may be shown once. Inconclusive results are not listed. The source holds several records for some structures; these can differ, active in one and inactive in another. Activity calls are given as the source filed them. Unless noted, the call rests on the fitted dose curve.

Experiments:
[1] = Nuclear factor erythroid 2-related factor 2/antioxidant responsive element (Nrf2/ARE) small molecule agonists: qHTS cell viability counter screen in human keratinocytes (AID 1919968; active means well fitted curve in the direction sought with a large enough effect in the repeat runs; an effect the other way counts as inactive or inconclusive; further: nearly all actives have a fitted effect of over 55% in size; further: potency means the concentration at half of the fitted maximal effect)
In short: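 In human HaCaT keratinocytes stably expressing an ARE-driven luciferase, compound exposure lasted 23 h at 37 C under 5% CO2. Viable cells are quantified with a protease-based fluorogenic reagent (CellTiter-Fluor) read 1 h after addition.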

[2] = Nuclear factor erythroid 2-related factor 2/antioxidant responsive element (Nrf2/ARE) small molecule agonists: luciferase reporter gene qHTS assay in human keratinocytes (AID 1919969); further: nearly all actives have a fitted effect of over 35% in size; further: potency means the concentration at half of the fitted maximal effect
[3] = biological target: Gonadotropin-releasing hormone receptor (Homo sapiens) (UniProt P30968); assay: Human gonadotropin-releasing hormone receptor (GnRHR) small molecule agonists, calcium flux assay in GnRHR-HEK293 cells (AID 1920063); further: nearly all actives have a fitted effect of over 35% in size; further: potency means the concentration at half of the fitted maximal effect
In short: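 Intracellular calcium rise is the read-out: engineered human GnRHR HEK293 cells, dye-loaded, are exposed to DMSO-dissolved compounds and fluorescence at Ex/Em 480/540 is tracked for 3 min.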

[4] = biological target: KiSS-1 receptor (Homo sapiens) (UniProt Q969F8); assay: Human kisspeptin (KISS1R) small molecule agonists, calcium flux assay in KISS1R-HEK293 cells (AID 1920064; active means well fitted curve in the direction sought with a large enough effect in the repeat runs; an effect the other way counts as inactive or inconclusive)
In short: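 Concentration-response testing used 15 concentrations in triplicate on human KISS1R-expressing HEK293 cells. Calcium-dependent fluorescence (Ex/Em 480/540) was followed kinetically for 3 min after compound transfer.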

[5] = G protein-coupled receptor (GPCR) small molecule agonists, calcium flux assay: HEK293 wild type cell line counter screen (AID 1920065)
In short: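 Fluorescence intensity signals activation. After overnight (18 h) culture and a 1 h calcium dye load at 37 C, compounds are added by pin tool and the plate read at 480/540 nm for 3 min in 1 s steps.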

[6] = p53 small molecule agonists, cell-based qHTS assay with human liver microsomes (AID 1963577);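 further: p53 response element beta-lactamase reporter cells with liver microsomes plus NADPH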
In short: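 Metabolically competent format: test substances, human liver microsomes and NADPH (both 0.5 mg/mL final) incubated with p53RE-bla cells 16 h at 37 C. Beta-lactamase reporter signal then quantified by fluorescence.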

[7] = p53 small molecule agonists, cell-based qHTS assay with rat liver microsomes (AID 1963578)
In short: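 Each plate received p53RE-bla cells, then compound, then rat liver microsomes and NADPH (both 0.5 mg/mL final). Plates were held 16 h at 37 C, and beta-lactamase activity was detected with LiveBLAzer over 2 h.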

[8] = p53 small molecule agonists, cell-based qHTS assay with human liver microsomes: qHTS cell viability counter screen (AID 1963579); further: nearly all actives have a fitted effect of over 45% in size; further: potency means the concentration at half of the fitted maximal effect
In short: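 Tox21 library compounds, delivered from DMSO stocks, were tested on p53RE-bla cells together with 0.5 mg/mL human liver microsomes and 0.5 mg/mL NADPH (final) over 16 h at 37 C; CellTiter-Glo luminescence served as the cytotoxicity measure.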

[9] = p53 small molecule agonists, cell-based qHTS assay with rat liver microsomes: qHTS cell viability counter screen (AID 1963580); further: nearly all actives have a fitted effect of over 45% in size
In short: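 Cytotoxicity counter screen: intracellular ATP read by CellTiter-Glo luminescence in the p53 reporter wells. HCT-116 p53RE-bla cells were treated for 16 h at 37 C alongside rat liver microsomes and NADPH, each 0.5 mg/mL final.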

[10] = p53 small molecule agonists, cell-based qHTS assay: qHTS cell viability counter screen (AID 1963581); further: nearly all actives have a fitted effect of over 45% in size
In short: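 Luminescence from CellTiter-Glo, reflecting ATP content, serves as the cytotoxicity measure; it is taken after the 2 h reporter substrate step in HCT-116 p53RE-bla cells dosed for 16 h at 37 C.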

[11] = p53 small molecule agonists, cell-based qHTS assay (AID 1963582; active means well fitted activation curve with a large enough effect in the signal ratio in the repeat runs, not every such curve was filed as active; the % refers to the signal ratio)
In short: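 After plating, p53RE-bla cells sat 5 h in the incubator; compounds or DMSO vehicle were pinned in; a 16 h incubation at 37 C followed; FRET substrate was added and, 2 h later at RT, fluorescence was measured.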

[12] = biological target: 5-hydroxytryptamine receptor 2A (Homo sapiens) (UniProt P28223); assay: 5-hydroxytryptamine receptor 2A (HTR2A) small molecule antagonists, cell-based qHTS assay (AID 1963586); further: nearly all actives have a fitted effect of over 45% in size; further: potency means the concentration at half of the fitted maximal effect
In short: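 CHO cells stably expressing human HTR2A were plated for 18 h at 37 C, then loaded with calcium dye for 1 h. Compounds were preincubated 5 min at room temperature before DOI (4 nM solution) was added. Kinetic fluorescence was read for 3 min.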

[13] = biological target: 5-hydroxytryptamine receptor 2A (Homo sapiens) (UniProt P28223); assay: 5-hydroxytryptamine receptor 2A (HTR2A) small molecule agonists, cell-based qHTS assay (AID 1963587); further: nearly all actives have a fitted effect of over 30% in size; further: potency means the concentration at half of the fitted maximal effect
In short: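 Kinetic calcium-flux fluorescence (2 min, 1 sec intervals) after compound addition in agonist mode. HTR2A-CHO cells were cultured 18 h, then dye-loaded 1 h at 37 C.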

[14] = biological target: Muscarinic acetylcholine receptor M1 (Homo sapiens) (UniProt P11229); assay: Cholinergic receptor muscarinic 1 (CHRM1) small molecule agonists, cell-based qHTS assay (AID 1963589); further: nearly all actives have a fitted effect of over 35% in size
In short: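 Fluorescent calcium dye reports M1 activation in stably transfected CHO cells. Compounds, 15 concentrations, added after 1 h dye loading at 37 C; kinetic reading at 1 sec intervals.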

[15] = cAMP Responsive Elements (CRE) small molecule agonists, cell-based qHTS assay (AID 1963590)
In short: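 Compound exposure lasted 3 h at 37 C/5% CO2 in CRE-bla HEK 293T cells grown in assay medium with 10% dialyzed FBS and 25 mM HEPES. Reporter signal came from LiveBLAzer B/G FRET substrate, 2 h, room temperature.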

[16] = biological target: Beta-2 adrenergic receptor (Homo sapiens) (UniProt P07550); assay: Adrenergic beta2 receptor (ADRB2) small molecule antagonists, cell-based qHTS assay (AID 1963592); further: series mostly up to about 92 µM; nearly all actives have a fitted effect of over 50% in size
In short: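 Assay format: CHO-ADRB2 cells, 18-20hr seeding at 37C/5% CO2, then compound plus 1nM isoproterenol agonist mix for 0.5hr RT. Homogeneous time-resolved fluorescence cAMP detection after 1hr, expressed as 665/615 nm ratio.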

[17] = biological target: D(2) dopamine receptor (Homo sapiens) (UniProt P14416); assay: Dopamine D2 receptor (DRD2) small molecule agonists, cell-based qHTS assay (AID 1963594); further: nearly all actives have a fitted effect of over 35% in size
In short: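 cAMP accumulation in DRD2-HEK293 cells measured by HTRF after 1 h detection; compounds added 10 min before NKH477 (200nM […]) forskolin-analogue stimulation, 30 min at room temperature, with Ro20-1724 present at 0.1 mM final.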

[18] = biological target: D(2) dopamine receptor (Homo sapiens) (UniProt P14416); assay: Dopamine D2 receptor (DRD2) small molecule antagonists, cell-based qHTS assay (AID 1963595; active means well fitted inhibition curve with a large enough effect in the signal ratio in the repeat runs, with a control signal flat; the % refers to the signal ratio; further: potency means the concentration at half of the fitted maximal effect)
In short: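 Cells were plated and grown for 24 h at 37 °C. Ro20-1724 (0.1 mM final) went in first, then compound for 10 min. NKH477 (200 nM) with quinpirole (12 nM) followed for 30 min at RT, then HTRF detection reagents for 1 h.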

[19] = biological target: Muscarinic acetylcholine receptor M1 (Homo sapiens) (UniProt P11229); assay: Cholinergic receptor muscarinic 1 (CHRM1) small molecule antagonists, cell-based qHTS assay (AID 1963588); further: nearly all actives have a fitted effect of over 40% in size
In short: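 Compounds were tested at 15 concentrations in three independent runs. Dye-loaded CHRM1-CHO cells were exposed 5 min at room temperature before stimulation by acetylcholine added at 50nM. Intracellular calcium was read kinetically on FDSS for 3 min.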

[20] = cAMP Responsive Elements (CRE) small molecule antagonists, cell-based qHTS assay (AID 1963591; active means well fitted inhibition curve with a large enough effect in the signal ratio in the repeat runs, not every such curve was filed as active; the % refers to the signal ratio)
In short: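 Stimulation used NKH477 at a final 0.25 uM for 3 h in compound-treated CRE-bla HEK293T cells, seeded 18 h beforehand. Reporter activity was measured with LiveBLAzer B/G FRET substrate after 2 h at room temperature.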

Measured: Potency

Beta-2 adrenergic receptor (Homo sapiens), sequence (P07550 whole entry, looked up): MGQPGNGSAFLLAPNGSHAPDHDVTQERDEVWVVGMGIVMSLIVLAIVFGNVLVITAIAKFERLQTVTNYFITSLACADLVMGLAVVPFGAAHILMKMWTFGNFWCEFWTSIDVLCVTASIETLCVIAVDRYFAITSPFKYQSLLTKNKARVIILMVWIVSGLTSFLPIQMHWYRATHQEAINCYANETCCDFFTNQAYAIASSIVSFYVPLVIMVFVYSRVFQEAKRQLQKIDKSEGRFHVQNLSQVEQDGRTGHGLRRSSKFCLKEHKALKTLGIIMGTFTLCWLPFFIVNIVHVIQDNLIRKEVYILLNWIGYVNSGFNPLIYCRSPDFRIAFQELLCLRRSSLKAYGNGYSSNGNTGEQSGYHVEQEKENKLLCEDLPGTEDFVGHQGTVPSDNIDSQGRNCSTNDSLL
5-hydroxytryptamine receptor 2A (Homo sapiens), sequence (P28223 whole entry, looked up): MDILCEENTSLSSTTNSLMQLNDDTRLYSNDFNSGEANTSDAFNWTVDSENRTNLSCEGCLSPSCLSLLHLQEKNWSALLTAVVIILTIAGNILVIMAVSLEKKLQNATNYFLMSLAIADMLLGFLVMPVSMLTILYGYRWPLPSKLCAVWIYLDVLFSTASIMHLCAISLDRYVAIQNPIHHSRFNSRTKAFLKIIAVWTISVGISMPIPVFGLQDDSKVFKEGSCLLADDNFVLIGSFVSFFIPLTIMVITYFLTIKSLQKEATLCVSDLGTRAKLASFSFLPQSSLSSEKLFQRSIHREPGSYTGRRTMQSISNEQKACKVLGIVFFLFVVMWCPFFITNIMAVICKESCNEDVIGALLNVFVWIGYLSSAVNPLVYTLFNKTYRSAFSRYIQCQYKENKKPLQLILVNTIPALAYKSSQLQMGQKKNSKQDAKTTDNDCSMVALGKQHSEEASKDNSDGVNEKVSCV
D(2) dopamine receptor (Homo sapiens), sequence (P14416 whole entry, looked up): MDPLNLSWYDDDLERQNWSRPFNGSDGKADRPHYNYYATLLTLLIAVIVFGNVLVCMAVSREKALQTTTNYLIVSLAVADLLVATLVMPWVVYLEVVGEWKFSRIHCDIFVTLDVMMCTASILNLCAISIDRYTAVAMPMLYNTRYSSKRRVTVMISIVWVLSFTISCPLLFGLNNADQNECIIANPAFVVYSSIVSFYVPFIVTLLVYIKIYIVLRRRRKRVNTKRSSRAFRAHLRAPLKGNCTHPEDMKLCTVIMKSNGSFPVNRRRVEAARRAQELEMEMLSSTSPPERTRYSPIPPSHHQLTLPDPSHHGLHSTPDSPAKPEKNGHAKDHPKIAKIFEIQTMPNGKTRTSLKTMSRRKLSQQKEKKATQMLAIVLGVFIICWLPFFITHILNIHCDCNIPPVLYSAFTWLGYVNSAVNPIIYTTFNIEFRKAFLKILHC
KiSS-1 receptor (Homo sapiens), sequence (Q969F8 whole entry, looked up): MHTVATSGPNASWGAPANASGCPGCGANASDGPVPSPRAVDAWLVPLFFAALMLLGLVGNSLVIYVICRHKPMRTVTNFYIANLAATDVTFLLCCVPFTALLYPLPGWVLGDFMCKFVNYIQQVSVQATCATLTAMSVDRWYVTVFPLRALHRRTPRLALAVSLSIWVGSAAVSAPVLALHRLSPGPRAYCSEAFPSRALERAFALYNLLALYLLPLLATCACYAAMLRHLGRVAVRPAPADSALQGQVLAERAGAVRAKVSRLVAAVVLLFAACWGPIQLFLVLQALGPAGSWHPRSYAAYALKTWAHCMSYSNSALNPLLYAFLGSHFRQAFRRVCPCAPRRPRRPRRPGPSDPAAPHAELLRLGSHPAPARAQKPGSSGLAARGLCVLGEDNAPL
Gonadotropin-releasing hormone receptor (Homo sapiens), sequence (P30968 whole entry, looked up): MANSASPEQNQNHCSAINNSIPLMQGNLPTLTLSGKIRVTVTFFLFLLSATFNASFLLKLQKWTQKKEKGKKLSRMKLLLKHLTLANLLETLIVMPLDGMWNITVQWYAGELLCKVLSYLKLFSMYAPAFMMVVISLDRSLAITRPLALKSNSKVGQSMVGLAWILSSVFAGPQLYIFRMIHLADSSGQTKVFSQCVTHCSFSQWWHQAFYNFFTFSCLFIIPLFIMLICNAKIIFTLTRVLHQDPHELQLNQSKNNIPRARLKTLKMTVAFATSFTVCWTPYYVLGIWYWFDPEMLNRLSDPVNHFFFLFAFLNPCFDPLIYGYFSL
Muscarinic acetylcholine receptor M1 (Homo sapiens), sequence (P11229 whole entry, looked up): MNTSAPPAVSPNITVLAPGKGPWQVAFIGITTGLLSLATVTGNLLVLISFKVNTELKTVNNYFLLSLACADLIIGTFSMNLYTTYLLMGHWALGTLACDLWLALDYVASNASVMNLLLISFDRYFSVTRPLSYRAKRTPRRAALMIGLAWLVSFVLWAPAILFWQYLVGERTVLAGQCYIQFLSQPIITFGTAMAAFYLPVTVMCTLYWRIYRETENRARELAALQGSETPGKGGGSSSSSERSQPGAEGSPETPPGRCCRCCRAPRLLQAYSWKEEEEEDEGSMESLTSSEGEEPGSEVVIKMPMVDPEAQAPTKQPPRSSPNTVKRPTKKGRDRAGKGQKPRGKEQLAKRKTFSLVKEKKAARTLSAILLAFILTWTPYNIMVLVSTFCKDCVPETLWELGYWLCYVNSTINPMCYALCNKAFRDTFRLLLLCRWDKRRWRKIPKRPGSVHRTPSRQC

Cc1cc(O)ccc1Cl
inactive: [1] | [2] | [3] | [4] | [5] | [6] | [7] | [8] | [9] | [10] | [11] | [12] | [13] | [14] | [15] | [16] | [17] | [18]

OC(Cc1ccccc1Cl)(Cn1cncn1)C1(Cl)CC1 (stereo not given)
inactive: [1] | [2] | [3] | [4] | [5] | [6] | [7] | [8] | [9] | [10] | [11] | [12] | [19] | [14] | [15] | [20] | [16] | [18]

Cn1c(N)nc2c3cccnc3ccc21
inactive: [1] | [2] | [3] | [4] | [5] | [6] | [7] | [8] | [9] | [10] | [11] | [13] | [19] | [14] | [15] | [20] | [16] | [17] | [18]

O=C1C(Cl)=C(Cl)C(=O)c2ccccc21
active: [1] 24.4 µM and 48.6 µM | [2] 5.46 µM and 8.63 µM | [3] 34.8 µM | [8] 14.5 µM | [12] 26.6 µM | [13] 6.94 µM | [18] 21.7 µM
inactive: [4] | [5] | [6] | [7] | [9] | [10] | [11] | [14] | [17]

N#CCBr
inactive: [1] | [2] | [3] | [4] | [5] | [6] | [7] | [8] | [9] | [10] | [11] | [12] | [19] | [14] | [15] | [20] | [16] | [17] | [18]

C1CCC2CCCCC2C1 (stereo not given)
inactive: [1] | [2] | [3] | [4] | [5] | [6] | [7] | [8] | [9] | [10] | [11] | [12] | [13] | [15] | [20] | [16] | [17] | [18]

Brc1ccc(Oc2ccccc2)cc1
inactive: [1] | [3] | [4] | [5] | [6] | [7] | [8] | [9] | [10] | [11] | [12] | [13] | [15] | [20] | [16] | [17] | [18]
35.2 µM (active) and inactive: [2]

Brc1ccc(Oc2cc(Br)c(Br)cc2Br)c(Br)c1
active: [2] 12.3 µM
inactive: [1] | [3] | [4] | [5] | [6] | [7] | [8] | [9] | [10] | [11] | [12] | [19] | [14] | [15] | [20] | [16] | [17] | [18]
